# Rows were chosen to be rich in hits. Some 7.4% of all compounds tested hit in one or more screens of this group.
# FLuc counter: firefly luciferase modulation, counter-screen for miR-21 project | P08659 | purified FLuc, Km substrates, luminescence inhibition | Potency, µM (doses to about 57.5 µM), without a hit: top-dose activity change, negative = inhibition, usual class: inhibitors | actives 6.9% (n = 360,000);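 also: plate controls were vehicle for no effect and reference inhibitor for full effect; nearly all actives have a fitted effect of over 55% in size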
# Target sequence (P08659 whole entry, looked up): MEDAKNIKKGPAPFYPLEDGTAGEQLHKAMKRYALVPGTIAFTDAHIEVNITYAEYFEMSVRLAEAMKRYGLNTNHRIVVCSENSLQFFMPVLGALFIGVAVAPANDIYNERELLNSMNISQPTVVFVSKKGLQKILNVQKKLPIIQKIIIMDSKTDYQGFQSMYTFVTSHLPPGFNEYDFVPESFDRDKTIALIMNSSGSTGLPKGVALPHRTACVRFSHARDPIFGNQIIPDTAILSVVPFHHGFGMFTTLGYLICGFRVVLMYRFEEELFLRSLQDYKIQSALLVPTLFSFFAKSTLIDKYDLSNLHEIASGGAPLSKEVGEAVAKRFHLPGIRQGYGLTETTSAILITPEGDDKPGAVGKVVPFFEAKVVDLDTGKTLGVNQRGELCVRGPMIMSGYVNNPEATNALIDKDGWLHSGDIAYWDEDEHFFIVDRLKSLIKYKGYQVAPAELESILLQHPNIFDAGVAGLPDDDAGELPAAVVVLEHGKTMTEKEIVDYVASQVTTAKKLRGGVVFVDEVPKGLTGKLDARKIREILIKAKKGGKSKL
#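 Purified P. pyralis luciferase (10nM final) with 10uM D-luciferin and 10uM ATP (Km levels) in 50mM Tris acetate pH 7.5, 10mM Mg acetate, 0.01% Tween-20, 0.05% BSA; qHTS 6-point titration, ~60 µM downward; luminescence read.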
# Luc counter: blocks Kinase-Glo luciferase, a counter-screen artifact. Q27757. Kinase-Glo luciferase, ATP luminescence, 8 min. Potency, µM (titrated, usually from 38.3 µM), for the others: at the top dose activity change, negative = inhibition, most hits filed as inhibitors. actives 0.28% (n = 200,000); also: % is scaled to controls: 0 for no effect and ±100 for the full control effect; nearly all actives have a fitted effect of over 60% in size
#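 Substrate mix (final 50 mM imidazole pH 7.2, 50 mM KCl, 7 mM MgCl2, 10 uM ATP, 0.01% Tween 20, 0.05% BSA) plus pin-tool compound, then Kinase-Glo detection mix; 8 min ambient, luminescence read.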
# SMN2 splice up: SMN2 splice variant enhancement; HEK293 SMN2-luciferase splicing reporter, luminescence, 30-36 h; Potency, µM (series often up to 46.1 µM), for the others: at the highest dose activity change, positive = activation, actives largely listed as activators; actives 2.8% (n = 210,000); AID 1458; also: % of control where 0% means no effect; nearly all actives have a fitted effect of over 55% in size
#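 HEK293 cells carry an SMN2 […]–luciferase reporter in which exon 7 inclusion puts luciferase in frame. Cells were plated 10-12 h before compound addition, then incubated 30-36 h at 37C. ONE-Glo luminescence was read; sodium butyrate at 4.5 mM final served as control.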
# Rab9 prom act: activators of Rab9 promoter; Huh7 Rab9 promoter-luciferase reporter, luminescence, 24 h; Potency, µM (titrated, usually from 9.22 µM), for the others: top-dose activation, negative = inhibition, hits mostly activators; actives 2.8% (n = 320,000); also: % of control where 0% means no effect; nearly all actives have a fitted effect of over 60% in size
#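 Huh7 reporter line, Rab9 promoter upstream of luciferase. Compound exposure 24 h at 37 °C in reduced-serum medium with 10% FBS. Read-out: luminescence.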
# ELG1 genotox: induces genotoxicity in HEK293T cells with luciferase-tagged ELG1 | Potency, µM (top dose mostly 46 µM), inactives show at the top dose activity change, positive = activation, actives largely listed as activators | actives 1.3% (n = 330,000) | HEK293T ELG1-luciferase reporter, luminescence, 16 h; also: % of control where 0% means no effect; nearly all actives have a fitted effect of over 60% in size
#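 HEK293T cells expressing luciferase-tagged ELG1 were exposed to compound or DMSO vehicle for 16 hr at 37 °C and 5% CO2. Luciferase activity was then measured with ONE-Glo after 30 min at room temperature.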
# NPC1 prom act: NPC1 promoter activation. Huh7 NPC1 promoter luciferase reporter, 24 h. Potency, µM (highest dose often 9.22 µM), inactives show at the top dose activation, hits mostly activators. actives 2.4% (n = 320,000). AID 485313; also: % of control where 0% means no effect; nearly all actives have a fitted effect of over 60% in size
#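 Stable NPC1-promoter luciferase Huh7 line; cpd (DMSO) 24 h, 37 °C, 5% CO2; Amplite luciferase reagent 10 min RT; luminescence readout. qHTS format.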
# Starred values were filed as active, the others as inactive; ? = inconclusive; · = no result given; [ ] = dose if it differs, or a comment. Calls follow the shape of the dose curve; as a rule, active = well fitted curve in the direction sought with a large enough effect; inconclusive = small, poorly fitted or top-dose-only effect, or another doubt; inactive = no such curve, though single readings can be large; an effect the other way counts as inactive or inconclusive. Potency is read from the fitted curve at half-maximal effect.
SMILES,FLuc counter,Luc counter,SMN2 splice up,Rab9 prom act,ELG1 genotox,NPC1 prom act
Clc1ccc2[nH]c(-c3ccccc3)cc2c1,10.7µM*,7.9%,?,2.51µM*,?,3.16µM*
C/C=C\C=C\C(=O)Nc1cccc(C2=NOC3(C2)C[C@H](C(N)=O)N(C(=O)c2ccccc2C(=O)c2ccccc2)C3)c1 (stereo not given in full),21.3µM*,·,·,-5.4%,-2.2%,2.8%
Oc1ccc(Nc2nc(-c3cccnc3)cs2)cc1,9.53µM*,·,·,1.3%,?,21.4%
Cc1ccc(-c2cn3nc(N4CCCC(C(=O)NCc5ccccc5F)C4)sc3n2)cc1 (stereo not given),6.01µM*,·,·,·,·,·
COCCNC(=O)C(=O)NNC(=O)c1ccccc1OC,-18.3%,-0.3%,·,-6.8%,-0.2%,1.2%
Cn1cc(Cl)c(-c2nc3ccccc3[nH]2)n1,16.9µM*,-11.0%,15.8µM*,3.55µM*,10.3µM*,2.51µM*
CCSc1nnc(NC(=O)C(C)(C)C)s1,?,-2.7%,26.3%,?,?,28.8%
COc1ccc2ccccc2c1CN(C)Cc1ccccc1,-1.6%,·,·,-0.8%,-8.7%,-1.6%
CCOC(=O)NC(=O)CSc1nc(-c2ccc(C)c(C)c2)cn1-c1ccccc1,16.9µM*,-3.0%,-18.5%,2.24µM*,?,?
CCCn1c(-c2ccc(F)cc2)nc2c(NCCN(C(C)C)C(C)C)nc(C)nc21,·,-2.9%,-9.8%,·,·,·
C1CCC(NC(=NC2C3CC4CC(C3)CC2C4)N2CCOCC2)CC1 (stereo not given),·,·,-10.8%,·,·,·
N/C(Cc1cccs1)=N\OC(=O)COc1ccc(Cl)cc1Cl,15.1µM*,-1.8%,41.2%,23.1%,16.4µM*,27.7%
CCOc1ccc(NC(=O)c2cnccn2)cc1,5.36µM*,-24.2%,2.51µM*,1.26µM*,?,2µM*
O=C(CSc1ncc(-c2ccc(F)cc2)[nH]1)Nc1cccc(O)c1,19µM*,-2.3%,·,3.4%,-6.4%,1.4%
Cc1cc(OCC(=O)Nc2ccc3c(c2)OCCO3)cc(C)c1Cl,?,-3.8%,10.2%,1.1%,0.6%,3.5%
CCOc1ccc(CNC(=O)c2cnc3sc(N4CCOCC4)nn3c2=O)cc1OC,-4.1%,·,·,·,·,·
CCn1nc(C)c2c(-c3ccccc3)cc(=O)n(C(C)C(=O)NCc3ccc(C)cc3)c21 (stereo not given),-11.5%,·,·,·,·,·
COc1ccccc1OCC(=O)Nc1ccc2c(c1)OCCO2,16.9µM*,·,·,?,?,?
CCOc1ccc(CC(=O)Nc2ccc3nc(N4CCCCC4)cc(C)c3c2)cc1OCC,-15.9%,·,·,·,·,·
Cc1cc(O)cc(O)c1C(=O)OC1(C)C(=O)C=C2C=C(/C=C/CO)OC=C2C1=O (stereo not given),·,-1.3%,9.7%,·,·,·
CC1CCc2c(sc(NC(=O)Cn3nc(C(=O)O)c4ccccc4c3=O)c2C#N)C1 (stereo not given),12µM*,·,·,-4.6%,5.4%,11.7%
CCOc1ccc(-n2c(SCC(=O)Nc3cc(C)ccc3C)nc3c([nH]c4ccccc43)c2=O)cc1,-1.2%,·,·,·,·,·
N#Cc1ccccc1CSc1nnc(-c2ccc(Br)cc2)o1,1.2µM*,·,?,·,·,·
O=C(Cc1c[nH]c2ccccc12)NCc1ccc(Cl)cc1Cl,21.3µM*,-1.2%,17.4%,-3.2%,7.3%,0.4%
CCc1ccc2occ(CC(=O)Nc3sc4c(c3C(=O)NCCOC)CCCC4)c2c1,-8.8%,·,11.3%,·,·,·
Cc1ccc(S(=O)(=O)N2CCN(Cc3ccccc3Cl)CC2)cc1,-13.7%,·,-12.7%,·,·,·
CCOc1ccc2nc3sc(C(=O)N4CCOCC4)c(N)c3cc2c1,1.51µM*,-1.7%,1.26µM*,0.562µM*,2.3%,0.562µM*
Clc1cccc(-n2cc(-c3ccccc3)c3c(N4CCCCC4)ncnc32)c1,0.0%,·,·,·,·,·
Cc1nc(/C(N)=N/OC(=O)c2ccc(Cl)cc2)c(C(F)(F)F)o1,7.57µM*,·,·,-3.0%,2.9%,-5.1%
